Measurements: PubChem BioAssay AID2685 (National Center for Advancing Translational Sciences (NCATS), 2010)
Hit rate of the full screen: of about 320,000 compounds, about 2,100 (0.66%) were called active. Not shown: some 53% with an inconclusive outcome. This is one part of a sample in which actives are shown more often than they occur. The call rests on the fitted dose curve; in most records, active means well fitted inhibition curve with a large enough effect in the signal ratio, with a control signal flat (not every such curve was filed as active); inconclusive means small, poorly fitted or top-dose-only effect, or effect the other way, or a change in a side signal; inactive means flat fitted curve, though single readings scatter; the % refers to the signal ratio.

Experiment: qHTS Assay for Lipid Storage Modulators in Drosophila S3 Cells;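 on cell number change: cells counted by Cell Tracker Red CMTPX staining in the red channel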; on lipid storage change, negative = inhibition: on the % scale 0 is the no-effect control and ±100 the full control effect
Conditions: BODIPY lipid droplet fluorescence, 18-24 h, cells fed with added oleic acid; cell number change: measured here: cell count max response; series mostly up to 46.1 µM; lipid storage change, negative = inhibition: at the top concentration
Summary of the method: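 Drosophila S3 cells loaded with oleic acid (400 uM, as added) and compounds at several concentrations; lipid droplets imaged by 488-nm laser-scanning cytometry, 500–530 nm intensity and object ratio to cell channel. Percent activity normalized to 20 uM Triacsin C.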
Potency means the concentration at half of the fitted maximal effect.

SMILES | lipid storage change, negative = inhibition | cell number change | outcome | Potency
COc1ccc(-c2onc3ccc(Cl)cc23)cc1 |  |  | inactive | 
COc1ccc(CC(=O)Nc2ccc(-c3noc(-c4ccc(Cl)cc4)n3)cc2)cc1 | -5.45% (inactive) | -6.7% |  | 
COc1cc(/C=N/NC(=O)c2ccc3nc[nH]c3c2)ccc1O | 4.27% (inactive) | 8.7% |  | 
CC(C)(C)c1ccc(/C=N/NC(=O)c2ccccn2)cc1 | 13.5% (inactive) | 6.33% |  | 
CCOC(=O)Cc1csc(SCC(=O)Nc2ccc(C)cc2F)n1 | 31.2% (inactive) | -11% |  | 
COc1cccc(-c2cc(C(=O)N/N=C/c3ccco3)c3ccccc3n2)c1 | -13.5% (inactive) |  |  | 
Cc1cc(=O)oc2cc(OCC(=O)OCC(=O)N(C)C3CCS(=O)(=O)C3)ccc12 (stereo unspecified) | -5.08% (inactive) | 7.81% |  | 
O=C(NC(=S)NCc1ccco1)c1ccccc1 |  | 2.74% | inactive | 
COC(=O)c1ccc(CON2C(=O)c3ccccc3C2=O)cc1 | -5.5% (inactive) | -3.96% |  | 
COc1ccc(NC(=O)N2CCCC(CCC(=O)N(C)CCc3ccccn3)C2)cc1 (stereo unspecified) | 3.61% (inactive) | -4.81% |  | 
COc1ccc(S(=O)(=O)N2CCN(CC(=O)NCCc3cccs3)CC2)cc1 | 1.97% (inactive) | -24.5% |  | 
COc1ccc(NC(=O)Cn2ccc3c(OC)cccc3c2=O)cc1 | 0.623% (inactive) | 0.407% |  | 
O=C(Nc1nc2c(F)cc(F)cc2s1)c1ccc2c(c1)OCCO2 | 12.2% (inactive) | 6.09% |  | 
CCOC(=O)c1c(NC(=O)c2ccccc2C(=O)O)sc2c1CCC2 |  | 7.14% | inactive | 
O=C(COC(=O)COc1ccccc1)NC1CCCC1 | 10.1% (inactive) | -5.97% |  | 
COc1ccc(/C=N/NC2=NCCCCC2)cc1 |  |  | inactive | 
Cc1nn(C(C)C(=O)NC2C(=O)N3C(C(=O)O)=C(CSc4nnnn4C)CSC23)cc1Cl (stereo unspecified) | 6.33% (inactive) | -1.98% |  | 
O=C(Cc1ccccc1)Nc1nc2ccccc2s1 |  | -15.5% | inactive | 
CCOc1ccc(Cn2nnc(C(=O)NCCc3ccccc3)c2N)cc1 | -7.29% (inactive) | -4.24% |  | 
Cc1ccc(-c2nnc(Sc3nc4ccccc4o3)c3ccccc23)cc1 | 4.8% (inactive) | -15.3% |  | 
CCN1CCc2nc(NC(=O)c3ccc4c(c3)OCCO4)sc2C1 | -12.2% (inactive) | -22.4% |  | 
CCSc1ccc(-c2ccco2)nn1 | 0.907% (inactive) | 13.6% |  | 
CC(=O)Nc1sc(NC(=O)c2ccc([N+](=O)[O-])cc2)nc1-c1cccs1 | -6.26% (inactive) | 7.62% |  | 
COc1cccc(Oc2cc(Cl)nc(N)n2)c1 | 0.532% (inactive) | -10.3% |  | 

SMILES | lipid storage change, negative = inhibition | cell number change | outcome | Potency
Fc1ccccc1OCCCCN1CCCCC1 | -16.9% (inactive) | 6.04% |  | 
Cc1c(C(=O)Nc2ccc(OC(F)(F)F)cc2)sc2nc3n(c(=O)c12)CCC3 | -11.7% (inactive) | 2.69% |  | 
CCOC(=O)c1c(-c2ccccc2)csc1NC(=O)C1CCCO1 (stereo unspecified) | -8.83% (inactive) | -4.26% |  | 
Cc1ccc2nc(-c3ccccn3)cc(C(=O)NC3CCN(C)CC3)c2c1 |  |  |  | 25.9 µM (active)
CCOc1ccccc1N1C(=O)c2ccc(S(=O)(=O)c3ccc(C(=O)O)cc3)cc2C1=O | 25.3% (inactive) | 24.2% |  | 
Cc1ccc2c(c1)S/C(=C\c1cccc[n+]1C)N2CCO |  | -6.57% | inactive | 
CC[C@@H](C)[C@@H](C(=O)N1CCN(C(=O)OC(C)(C)C)CC1)n1cc(CCCN=C(NC(=O)OC(C)(C)C)NC(=O)OC(C)(C)C)nn1 | -15.3% (inactive) | -5.51% |  | 
CCOc1ccc(OCC)c(NC(=O)CCNS(=O)(=O)c2cc(Br)cnc2N)c1 |  | -2.69% |  | 1.3 µM (active)
CC(C)c1nnc(NC(=O)c2nc(S(=O)(=O)Cc3ccccc3F)ncc2Cl)s1 |  | -17.7% |  | 1.64 µM (active)
CC(C)(C)N(Cc1ccccc1)C(=O)COC(=O)c1cccc([N+](=O)[O-])c1 | 24.6% (inactive) | 17.2% |  | 
COc1ccc(-n2nc(C(=O)NCC(=O)N(C)Cc3ccccc3)c3ccccc3c2=O)c(OC)c1 |  | 9.58% | inactive | 
N#C/C(=C\c1ccccc1OCC(=O)O)c1nc2ccccc2[nH]1 | -13.5% (inactive) |  |  | 
CCc1ccc(NC(=O)[C@H](Cc2ccccc2)NC(=O)C2CCN(C(=O)[C@@H](N)CC(C)C)CC2)cc1 | -9.52% (inactive) | 18% |  | 
Cc1ccccc1N1C(=O)C(Oc2ccc(Cl)cc2)C1CNCCCOC(C)C (stereo unspecified) |  | -13.5% |  | 23.1 µM (active)
CC(C)Nc1nc(SC(C)C(=O)Nc2ccccc2)nc(N(C)C)n1 (stereo unspecified) |  | -27.6% |  | 8.2 µM (active)
COc1ccc(C)cc1S(=O)(=O)N1CCCCC1 | 9.28% (inactive) | 6.88% |  | 
CCCCC(=O)NS(=O)(=O)c1ccc(N=NN2CCOCC2)cc1 | 1.16% (inactive) | -7.29% |  | 
Cc1nc(SCC(O)CCl)c([N+](=O)[O-])[nH]1 (stereo unspecified) | -0.122% (inactive) | 21.1% |  | 
O=C(Nc1ccc(F)cc1)/C(=C1/CCCCCN1)[N+](=O)[O-] | -9.09% (inactive) | 18.2% |  | 
O=C1[C@H](O)[C@@H](O)C(=O)N1Cc1ccccc1 | 1.8% (inactive) | 24.4% |  | 
C=CCn1c(SCC(=O)O)nnc1-c1ccc(C(C)(C)C)cc1 | -0.438% (inactive) | 5.05% |  | 
O=C(CCc1nnc2ccc(NCc3ccccc3Cl)nn12)NC1CCCC1 | 2.54% (inactive) | 3.96% |  | 
O=C1/C(=C/c2ccccc2)SC(=S)N1CCCC(=O)N1CCCCC1CCO (stereo unspecified) |  | 5.19% |  | 18.4 µM (active)
Cc1nc2ccccc2c(=O)n1/N=C/c1ccccc1O | -4.47% (inactive) | 14.5% |  | 

SMILES | lipid storage change, negative = inhibition | cell number change | outcome | Potency
c1ccc(NC(=NCc2ccco2)c2ccccc2)cc1 |  | 0.492% | inactive | 
COc1ccc2c(c1)c(CC(=O)Nc1cccc(S(N)(=O)=O)c1)c(C)n2C(=O)c1ccc(Cl)cc1 | -1.43% (inactive) | -13.5% |  | 
COc1ccc(NC2CCCN(C(=O)CSc3ccccn3)C2)cc1OC (stereo unspecified) |  | -4.53% | inactive | 
Cc1ccc(C(=O)NNC(=O)c2ccncc2)cc1C | 11.9% (inactive) | 12.2% |  | 
CC(/C=N/NC(=O)c1cccnc1)=C\c1ccco1 |  | 4.96% | inactive | 
CCOC(=O)c1[nH]c2ccccc2c1NC(=O)c1nonc1C |  | 103% |  | 2.06 µM (active)
Cc1cc(C)c(NC2=NS(=O)(=O)c3ccccc32)c(C)c1 |  |  |  | 16.4 µM (active)
COc1ccc(C(=O)CSc2ccc3nnc(-c4cccnc4)n3n2)cc1 | -5.62% (inactive) | -3.07% |  | 
CCCCC(=O)Nc1cccc(-c2nc3ncccc3o2)c1 |  | 0.0678% | inactive | 
COc1ccc(N2C(=S)N=C(Nc3cccc(C)c3)C23CCCCC3)cc1 | 7.3% (inactive) | -6.29% |  | 
O=C(c1ccccc1)N1CCN(C2CCCCCC2)CC1 |  | -3.45% |  | 25.9 µM (active)
CCCNC(=O)COC(=O)c1ccc(N2CCCC2)c([N+](=O)[O-])c1 | -3.38% (inactive) | 10% |  | 
COc1ccc(NC(=O)C2CSC(C)(C)N2C=O)cc1 (stereo unspecified) | 0.386% (inactive) | 7.51% |  | 
COCCCn1c(=N)c(C(=O)NCC2CCCO2)cc2c(=O)n3cccc(C)c3nc21 (stereo unspecified) | 0.117% (inactive) | -13.4% |  | 
Cc1ccc(-c2nnn(CC(=O)O)n2)cc1 |  |  | inactive | 
O=S(=O)(c1cccc2nsnc12)N1CCN(C/C=C/c2ccccc2)CC1 | 24.3% (inactive) | 7.87% |  | 
O=C(Nc1cccc(C(F)(F)F)c1)c1ccc(-n2cncn2)nc1 | -0.0627% (inactive) | 5.24% |  | 
CCCc1cc(=O)oc2c(C)c(OCC(=O)NCCN3CCOCC3)ccc12 | 8.89% (inactive) | 19.4% |  | 
Cc1cc(Br)cc(C)c1NC(=O)c1ccc(C#N)cc1F | -22.4% (inactive) | 3.82% |  | 
CCC/C(C)=N/NC(=O)c1ccccc1O | -0.436% (inactive) | 9.25% |  | 
COc1ccc(CCNC(=O)C(=O)N2CCCCC2)cc1OC | -1.78% (inactive) | 6.42% |  | 
Cc1ccc(C(=O)NCC(=O)OCC(=O)Nc2ccc(Cl)cn2)cc1 |  | -28.4% |  | 3.66 µM (active)
O=C1/C(=C\c2cccs2)Sc2ccc3ccccc3c21 |  | -14.8% |  | 16.4 µM (active)
Oc1[nH]c2ccccc2c1N=Nc1ccc(C(F)(F)F)cn1 | -3.49% (inactive) | -7.88% |  | 

SMILES | lipid storage change, negative = inhibition | cell number change | outcome | Potency
COc1ccc(CC2(CO)CCN(C(C)Cc3ccc(Cl)cc3)CC2)cc1 (stereo unspecified) | -5.1% (inactive) | -1.88% |  | 
O=C(NCc1ccncc1)C1CCN(S(=O)(=O)c2ccc(F)cc2)CC1 |  | 1.32% | inactive | 
CCn1cc(C(=O)OC)c(=O)c2ccc(C)nc21 | -1.46% (inactive) | 4.24% |  | 
OCCC1CN(Cc2ccncc2)CCN1C1CCCC1 (stereo unspecified) | -2.02% (inactive) | -1.79% |  | 
Cc1nc(C)c(C(=O)NCc2ccccc2Cl)o1 |  | -27.9% |  | 8.2 µM (active)
CCN(C(=O)CCN1C(=O)/C(=C/c2ccccc2)SC1=S)C1CCS(=O)(=O)C1 (stereo unspecified) |  | -2.83% |  | 18.4 µM (active)
O=C(Nc1cccc(NC(=O)c2ccc([N+](=O)[O-])o2)c1)c1ccco1 |  | 19.2% |  | 5.8 µM (active)
O=C(Nc1ccc(O)cc1)N1CCOCC1 |  | 20% | inactive | 
COc1ccc(N2C(=O)CC(N(CCc3ccc(OC)c(OC)c3)C(=S)Nc3ccccc3)C2=O)cc1 (stereo unspecified) | -6.57% (inactive) | -11.8% |  | 
CCOC(=O)c1c(-c2ccc(F)cc2)csc1NC(=O)C1CCCO1 (stereo unspecified) | -6.46% (inactive) | 2.19% |  | 
O=C(CN1C(=O)/C(=C/c2ccccc2)SC1=S)NC1CCS(=O)(=O)C1 (stereo unspecified) | -13.4% (inactive) |  |  | 
Cc1oc(C(=O)O)cc1COc1cccc2cccnc12 |  | 7.93% |  | 6.51 µM (active)
COc1ccccc1C(=O)Nc1nnc(SCC(=O)NCc2ccco2)s1 |  | -7.8% |  | 20.6 µM (active)
Cc1ccc(NC(=O)C2CCN(S(C)(=O)=O)CC2)cc1 | -13.2% (inactive) | 1.04% |  | 
CCN(CC)S(=O)(=O)c1ccc2oc(C(=O)NCC3COc4ccccc4O3)c(C)c2c1 (stereo unspecified) |  | -14.2% |  | 0.461 µM (active)
O=c1c(Cc2c(F)cccc2Cl)c(O)ccn1Cc1ccc(F)cc1 |  |  | inactive | 
O=C(CSc1nnc(-c2ccccc2Cl)o1)N1CCCCC1 |  |  | inactive | 
Cc1ccccc1-n1c(C)n[nH]c1=S | 3.14% (inactive) | 1.24% |  | 
CC(C)(O)CC[C@@H](O)[C@](C)(O)[C@H]1CC[C@@]2(O)C3=CC(=O)[C@@H]4C[C@@H](O)[C@@H](O)C[C@]4(C)C3CC[C@]12C (stereo partly specified) |  | -13.6% | inactive | 
COC(=O)C(C)N(C(=O)c1cccc(Cl)c1)c1c(C)cccc1C (stereo unspecified) |  |  | inactive | 
COc1cc(/C=C/C(=O)NC2CCCCC2)cc(OC)c1OC |  | 1.65% | inactive | 
CN(C)CCNc1oc(-c2cccc(Cl)c2)nc1C#N | 6.31% (inactive) |  |  | 
